About 83,000 compounds went through this panel and 20% of them were active in at least one assay; those are over-represented in the sample as a whole.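 Step 1: grow cells in 96-well plates. Step 2: add test compound at a single concentration. Step 3: incubate 48 h. Step 4: record percent growth.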 Calls of active or inactive are those of the source. How the source made its calls: active means growth percent below 10; inactive means the rest.

These results are taken from PubChem BioAssay (NCI).

The assay concerns KM12 colon. As to the kind of experiment: NCI-60 one-dose screen, 48 h (100 = growth as untreated, 0 = no growth, -100 = all killed). The following applies: 10 µM unless noted.
Take `COc1ccc(-c2cc3c(C)nc(N)nc3n(C3CCC(OCCO)CC3)c2=O)cn1` (stereo not drawn): the growth is 5.53% (active).
Under `Cc1c(Cn2c(C)nc3c(C(=O)O)cc(N4CCOCC4)cc32)cccc1C(F)(F)F` stands 103% (inactive).
For `Cc1nc2ccc(-n3ncc(C(=O)c4cc5ccccc5[nH]4)c3N)cc2[nH]1`, the growth is 17.3% (inactive).
The result for `Cc1cn(-c2cc(NC(=O)c3ccc(C)c(Nc4nccc(-c5cnccn5)n4)c3)cc(C(F)(F)F)c2)cn1` reads 46.4% (inactive); that for `C=CC(=O)N1CCC[C@H](n2c(=O)n(-c3ccc(Oc4ccccc4)cc3)c3c(N)ncnc32)C1`, 92.1% (inactive).
As for `CC(C)OP(=O)(CCC(=O)c1c[nH]c2ccccc12)OC(C)C`, the growth is 99.9% (inactive).
Under `O=C1/C(=C\c2cccc(OCCCCCOc3ccc(Cl)cc3)c2)N=C2SCCCN12` stands 48.2% (inactive); under `COC(=O)CCCNc1c(-c2c(O)c(O)cc3c(O)c(-c4c(C)cc5c(-c6nc7ccccn7c6NCCCC(=O)OC)c(O)c(O)cc5c4O)c(C)cc23)nc2ccccn12`, 31.8% (inactive); under `Cc1nn(-c2nc3ccccc3[nH]2)c2c1C(c1ccc(OCc3ccc(F)cc3)cc1)CC(=O)N2` (stereo not drawn), 41.5% (inactive).
Under `CCCC(=O)OCC1OC(n2cnc3c(=S)nc(N)[nH]c32)C(OC(=O)CCC)C1OC(=O)CCC` (stereo not drawn) stands 41% (inactive); under `CNC(=O)c1cccc2cc(Oc3ccnc4cc(OCC5(N)CC5)c(OC)cc34)ccc12`, 45.9% (inactive).
Turning to `O=C(Nc1ccc(Nc2ncnc3sc4c(c23)CCOC4)cc1)Nc1ccc(Cl)c(C(F)(F)F)c1`, the growth was 86.4% (inactive).
Under `O=C1CC(c2ccc3c(c2)OCO3)c2ncn(-c3ccc(Cl)cc3)c2N1` (stereo not drawn) stands 32.7% (inactive); under `Cc1ccc(N=C2CSc3nnc(-c4csc5c4CCCC5)n3N2)cc1`, 24% (inactive); under `CCc1ccc(/C=C/c2ccc(O)c3ncccc23)[n+](C)c1`, 40.2% (inactive).
For the compound `CS(=O)(=O)CCNCc1ccc(-c2ccc3ncnc(Nc4ccc(OCc5cccc(F)c5)c(Cl)c4)c3c2)o1`, the growth is -34.9% (active).
The result for `COc1ccc(Nc2ncccc2NC(=O)c2cn(Cc3cccc(Oc4ccccc4)c3)nn2)cc1` reads 84.8% (inactive).
Under `COc1cc2c(Oc3ccc(NC(=O)C4(C(=O)Nc5ccc(F)cc5)CC4)cc3F)ccnc2cc1OCCCN1CCOCC1` stands 0.619% (active); under `Cc1cnc(Nc2ccc(OCCN3CCCC3)cc2)nc1Nc1cccc(S(=O)(=O)NC(C)(C)C)c1`, 5.75% (active); under `N#CC(C#N)=NO`, 103% (inactive).
With `Cc1sc2c(c1C)c(=O)nc1c(-c3nc(-c4ccccc4)cs3)n[nH]n12`, the growth is 99.4% (inactive).
For `C=CC(=O)N1CCC(Oc2cc3c(Nc4ccc(Cl)c(Cl)c4F)ncnc3cc2OC)CC1`, the growth is 30.6% (inactive).
In the case of `Cc1cn(-c2cc(NC(=O)c3ccc(C)c(Nc4nccc(-c5cccnc5)n4)c3)cc(C(F)(F)F)c2)cn1`, the growth was 30% (inactive).
Under `Cc1cccc(Cl)c1NC(=O)c1cnc(Nc2cc(N3CCOCC3)cc(S(C)(=O)=O)c2)s1` stands 87.8% (inactive); under `COc1cc(C2CC(c3ccc(Cl)cc3)=NN2c2ccc(Cl)cc2)cc(OC)c1OC` (stereo not drawn), 96.5% (inactive).
The result for `CCc1cc2c(c3ccc(C(=O)CBr)cc13)CCCC2` reads 103% (inactive); that for `CC(N)C(Cc1ccc(Cl)cc1)c1ccc(Cl)cc1` (stereo not drawn), 63% (inactive).
As to `C=CC(=O)Nc1cccc(Oc2nc(Nc3ccc(N4CCN(C)CC4)cc3)nc3ccsc23)c1`, the growth is -79.1% (active).
Under `O=C(c1c(F)ccc(NS(=O)(=O)N2CC[C@@H](F)C2)c1F)c1c[nH]c2ncc(-c3cnc(C4CC4)nc3)cc12` stands 54.4% (inactive).
Under `CCN(CCN(C)C)C(=O)CNCc1cc(C(N)=O)ccn1` stands 101% (inactive); under `CCc1cc2c(cc1N1CCC(N3CCOCC3)CC1)C(C)(C)c1[nH]c3cc(C#N)ccc3c1C2=O`, 4.1% (active).
The result for `O=C(Cc1ccc(-c2ccc(OCCN3CCOCC3)cc2)cn1)NCc1ccccc1` reads 6.91% (active).
For the compound `c1cn2cc(-c3ccc4cn[nH]c4c3)nc(Nc3ccc(N4CCOCC4)cc3)c2n1`, the growth was 20.5% (inactive).
Under `N#CCNC(=O)c1ccc(-c2ccnc(Nc3ccc(N4CCOCC4)cc3)n2)cc1` stands 16.9% (inactive).
Under `Cc1cccc(Cl)c1NC(=O)c1cnc(Nc2cc(N3CCOCC3)cc(N3CCOCC3)c2)s1` stands 62.4% (inactive); under `Cc1cc(Nc2cc(N3CCN(C)CC3)nc(/C=C/c3ccccc3)n2)n[nH]1`, -16.9% (active); under `Cc1cc(N(CCNc2ccnc3cc(Cl)ccc23)Cc2cccs2)nc(Cl)n1`, 34% (inactive).
Under `NC(=O)c1n[nH]n2c1nc(=O)c1c3c(sc12)CCCC3` stands 104% (inactive).
